PINK1 expr mod – A Quantitative High throughput Screen to Identify Chemical Modulators of PINK1 Expression. 0.2% of 410,000 active. PINK1 immunofluorescence, high-content cytometry, 24 h. Potency, µM (highest dose often 76.6 µM), hits mostly activators; active means well fitted activation curve with a large enough effect; inconclusive means small, poorly fitted or top-dose-only effect; cell line not stated here; further: nearly all actives have a fitted effect of over 65% in size
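Stable cell line, 250 cells/well, 12 h attachment; compounds pinned at 5 concentrations, 24 h; CCCP control. Fixed with nuclear dye, primary antibodies 12 h at 10 degrees C, secondary plus cell stain; laser-scanning cytometer read.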
KB-3-1 tox – qHTS assay for MDR1-selective chemotherapeutics: Primary screen using the parental adenocarcinoma cell KB-3-1. KB-3-1 viability, CellTiter-Glo ATP luminescence, 72 h. Potency, µM (highest dose often 46.1 µM), hits mostly cytotoxic. 1.4% of 400,000 active. AID 1347075, 2019; further: nearly all actives have a fitted effect of over 60% in size
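72 h, 37 °C compound treatment of KB-3-1 parental cells; CellTiter-Glo added, 10 min, luminescence read. Data corrected against DMSO-only plates and normalized before curve fitting.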
MCF10A rerep – A quantitative high throughput screen for small molecules that induce DNA re-replication in MCF 10a normal breast cells | MCF 10A DNA re-replication, Hoechst nuclear intensity, 48 h | Potency, µM (top dose mostly 46.1 µM), hits mostly activators | 2.9% of 350,000 active; further: nearly all actives have a fitted effect of over 50% in size
SW480 rerep – A quantitative high throughput screen for small molecules that induce DNA re-replication in SW480 colon adenocarcinoma cells. SW480 DNA re-replication, Hoechst DNA content imaging, 48 h. Potency, µM (highest dose often 46.1 µM), most hits filed as activators. 1.8% of 340,000 active; further: nearly all actives have a fitted effect of over 55% in size
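Per well, 250 cells were exposed to pinned compound for 48 hr. Nuclear DNA was visualised with Hoechst (40 min, 37 C) and total object intensity recorded by fluorescence scanning.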
PTAP TSG101 blk – qHTS Assay for Iinhibitors of HIV-1 Budding by Blocking the Interaction of PTAP/TSG101. Tumor susceptibility gene 101 protein (Homo sapiens), Q99816. Fluorescence polarization, FITC-PTAP peptide / Tsg101 binding. Potency, µM (doses to about 115 µM), hits mostly inhibitors. 340,000 tested, under 10 active; active means well fitted inhibition curve with a large enough effect in the main read-out, with a control signal flat, not every such curve was filed as active; inconclusive means small, poorly fitted or top-dose-only effect, or effect the other way, or a change in a side signal; inactive means no such curve, though single readings can be large or run the other way
Target sequence (Q99816 whole entry, looked up): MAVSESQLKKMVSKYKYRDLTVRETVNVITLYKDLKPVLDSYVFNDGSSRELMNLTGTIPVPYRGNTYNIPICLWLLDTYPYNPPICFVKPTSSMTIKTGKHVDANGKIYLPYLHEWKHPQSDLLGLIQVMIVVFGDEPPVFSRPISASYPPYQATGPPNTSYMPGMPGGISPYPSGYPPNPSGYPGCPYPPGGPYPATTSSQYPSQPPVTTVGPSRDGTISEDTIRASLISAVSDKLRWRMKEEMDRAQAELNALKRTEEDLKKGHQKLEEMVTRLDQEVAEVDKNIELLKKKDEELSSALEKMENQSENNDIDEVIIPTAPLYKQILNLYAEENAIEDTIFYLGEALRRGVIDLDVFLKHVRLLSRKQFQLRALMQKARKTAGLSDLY
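Fluorescence anisotropy tracks displacement of a FITC-tagged PTAP peptide (50 nM) from the Tsg101 binding domain (10 uM), following a 20 min room-temperature incubation at pH 7.5.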
KB-V1 cytotox – qHTS assay for MDR1-selective chemotherapeutics: Primary screen using the drug-selected MDR subline cells KB-V1; KB-V1 MDR cells viability, CellTiter-Glo, 72 h; Potency, µM (top dose mostly 46.1 µM), actives largely listed as cytotoxic; 3.4% of 400,000 active; AID 1347076, 2019; further: nearly all actives have a fitted effect of over 60% in size
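Cells of the MDR subline KB-V1 are plated, dosed with compound at multiple concentrations, and incubated 72 h at 37 degrees C; CellTiter-Glo is then added and luminescence read after 10 min.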
A number is an active result; – = inactive; ? = inconclusive; · = not tested or not shown. This is a sample that favours compounds with a hit; in the whole collection about 6.8% have one here. Unless noted, the call rests on the fitted dose curve; in most records, active means well fitted curve in the direction sought with a large enough effect; inconclusive means small, poorly fitted or top-dose-only effect, or another doubt; inactive means no such curve, though single readings can be large; an effect the other way counts as inactive or inconclusive.

SMILES	PINK1 expr mod	KB-3-1 tox	MCF10A rerep	SW480 rerep	PTAP TSG101 blk	KB-V1 cytotox
O=C1/C(=C\c2ccc(O)cc2)SC(=S)N1Cc1ccccc1	–	–	–	?	–	–
CSc1nc(N(C)NC(=O)c2ccc(F)cc2)c2ccccc2n1	–	0.65µM	1.8µM	2.3µM	–	1µM
Cn1cncc1C#Cc1c(-c2ccc(S(C)(=O)=O)cc2)sc2ccccc12	–	–	?	0.73µM	–	–
Cc1cc(C)n(-c2nc(C)c(C)c(=O)n2CC(=O)Nc2ccc(Cl)c(Cl)c2)n1	–	·	·	·	·	·
COc1cccc(CNS(=O)(=O)c2ccc3c(c2)C(C(C)C)C(=O)N3)c1 (stereo not drawn)	–	?	·	·	·	–
CCOc1ccc(-c2nnn(CC(=O)NCc3ccco3)n2)cc1	–	?	?	–	–	?
Cc1cc(C)c(NC(=O)c2nc3ccccc3nc2N2CCCCC2)c(C)c1	–	–	·	·	·	–
Cc1ccc(C)c(NC(=O)C(Sc2ncnc3ccccc23)c2ccccc2)c1 (stereo not drawn)	–	–	?	–	–	16µM
COc1ccc(C2(C)NC(=O)N(CC(=O)Nc3ccc(-c4nc5ccc(C)cc5s4)cc3)C2=O)cc1 (stereo not drawn)	–	–	18µM	?	–	–
C[C@H](NC(c1ccc(F)cc1)c1ccc2cccnc2c1O)c1ccccc1 (stereo partly drawn)	·	?	·	·	·	–
Cc1ccc(C(=O)Nc2nc(-c3cc(Cl)sc3Cl)cs2)cc1	–	–	26µM	–	–	–
CCNC(=O)c1ccccc1NC(=O)c1cccc(S(=O)(=O)N2CCC(C)CC2)c1	–	–	–	–	–	16.4µM
O=C(c1[nH]c(C(F)(F)F)nc1-c1ccccc1)N1CCN(c2ncccn2)CC1	–	?	·	·	·	?
COc1ccccc1-n1cc(CN2CCC3(CCC(CNC(=O)c4ccccc4)O3)CC2)cn1 (stereo not drawn)	–	·	·	·	·	·
Cc1cc2c(c(-c3cnccn3)c1)OC(CNC(=O)c1cc(Cl)ccc1F)C2 (stereo not drawn)	–	·	·	·	·	·
CCOc1ccccc1NC(=O)C1COc2ccccc2O1 (stereo not drawn)	–	–	–	–	–	–
Brc1ccc(CSc2ccc3nnc(-c4ccccn4)n3n2)cc1	–	–	–	–	–	15µM
Cc1ccc(C(=O)C(OC(=O)CNC(=O)COc2ccccc2C)c2ccccc2)cc1 (stereo not drawn)	–	–	·	·	·	–
CN1CC[C@H](c2c(O)cc(O)c3c(=O)cc(-c4ccccc4Cl)oc23)[C@@H](O)C1	–	·	·	·	·	·
CN(Cc1ccccn1)Cc1nc(Cc2ccccc2Cl)no1	–	–	–	–	–	–
COCc1ccc(C(=O)N2CCOc3c(cc(-c4cc(C)c5cccc(OC)c5n4)cc3OC)C2)o1	–	·	·	·	·	·
O=C(c1cc2ccccc2o1)N(Cc1ccco1)Cc1cccs1	–	–	?	–	–	–
Oc1c(Br)cc(Br)cc1/C=N/NC(=S)N[C@H]1CC2C=CC1C2 (stereo partly drawn)	?	?	5.8µM	?	–	?
COc1ccc(C(=O)NCCn2cc(SCc3cccc(F)c3)c3ccccc32)cc1OC	–	?	·	·	·	?
O=C(NCc1ccc(Cl)cc1)c1noc2c1CCCCC2	–	–	–	?	·	21µM
FC(F)(F)c1cc(-c2cccs2)nc2cc(-c3ccccc3)nn12	–	–	16.4µM	?	–	–
CCCCn1c(NC(=O)c2ccc(Br)o2)c(S(=O)(=O)c2ccccc2)c2nc3ccccc3nc21	–	?	17.8µM	?	–	?
CC1(C)NC(=O)N(CC(O)COc2ccc(-c3ccc(C#N)cc3)cc2)C1=O (stereo not drawn)	–	–	–	–	–	20.6µM
COc1ccccc1[C@@H]1C(c2ccccc2)=NN(c2ccccc2)[C@H]1C(=O)N1CCOC1=O	–	–	?	?	–	–

Source: PubChem BioAssay (National Center for Advancing Translational Sciences (NCATS))
